According to ChEMBL document CHEMBL1201862, “PubChem BioAssay data set” (2004):
Among all 57,000 […] or so, about 3,400 (6%) were called active. Cut-off read from the data, not from the text of the source: active = GI50 up to about 1.1 µM and inactive = higher. These entries were drawn from the full list. Entries with a potency or affinity are not part of this list.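 All cell lines were grown in 96-well plates and treated with compound for 48 hours. GI50 is the concentration that inhibits growth by half.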

What follows are substances tested on UO-31 (assay: NCI tumour cell line growth inhibition, 48 h).

Question: For CISPLATIN, CHEMBL11359, which GI50 is on record?
Answer: 3.36 µM

Question: Which GI50 does the source give for “[Bis(aminomethyl)dimethylsilane]tetrachloroplatinum(IV), CHEMBL2146190” here?
Answer: 9.93 µM

Question: With “[Bis(aminomethyl)ethylmethylsilane]tetrachloroplatinum(IV), CHEMBL2146192” as the substance, how does the GI50 read?
Answer: 7.48 µM

Question: With “[Bis(aminomethyl)tetramethylenesilane]dichloropaltinum(II), CHEMBL2146205” as the substance, how does the GI50 read?
Answer: 22.3 µM

Question: Which GI50 does the source give for “[Bis(aminomethyl)dimethylsilane]dichloroplatinum (II), CHEMBL2146201” here?
Answer: 55.2 µM

Question: “[Bis(aminomethyl)diethylsilane]tetrachloroplatinum(IV), CHEMBL2146203” was tested. Which GI50 did it give?
Answer: 4.43 µM

Question: “[Bis(aminomethyl)pentamethylenesilane]tetrachloropaltinum(IV), CHEMBL2146204” was tested. Which GI50 did it give?
Answer: 0.731 µM

Question: How did the GI50 turn out when “[Bis(aminomethyl)pentamethylenesilane]dichloropaltinum(II), CHEMBL2146202” was run?
Answer: 3.21 µM

Question: With “mu-(1,7-nanodiamine-N,N')bis-(cis-aminedichloroplatimum (II)), CHEMBL2146215” as the substance, how does the GI50 read?
Answer: 44.8 µM

Question: Which GI50 does the source give for “cis-Bis[[(trimethylsilyl)methyl]amino]tetrachloroplatinum(IV), CHEMBL2146191” here?
Answer: 16.2 µM

Question: How did the GI50 turn out when “[Bis(aminomethyl)tetramethylenesilane]tetrachloropaltinum(IV), CHEMBL2146189” was run?
Answer: 3.73 µM
